Values joined by “and” are separate entries in the source; they are usually repeats but may differ in a detail not shown here. Identical values can stand only once. Inconclusive results are not listed. Active and inactive are the calls of the source. Unless noted, calls come from the whole dose curve; as a rule, active = well fitted curve in the direction sought with a large enough effect in the repeat runs; inconclusive = weak or mixed curves; inactive = no such curve, though single readings can be large; an effect the other way counts as inactive or inconclusive.
Experiments:
[1] = target: Estrogen receptor beta (Homo sapiens) (UniProt Q92731); test: qHTS assay to identify small molecule antagonists of the estrogen receptor beta (ER-beta) signaling pathway (AID 1259378; active = well fitted inhibition curve with a large enough effect in the signal ratio in the repeat runs, not every such curve was filed as active; the % refers to the signal ratio; note: potency is the fitted concentration of half-maximal effect)
In short: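 Antagonist mode: compounds added to beta-lactamase reporter HEK293T ER-beta-UAS cells stimulated with E2 (1nM final), 16 hr at 37C. LiveBLAzer B/G FRET substrate, 2 hours room temperature, fluorescence read-out.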

[2] = qHTS assay to identify small molecule agonists of the androgen receptor (AR) signaling pathway in the presence of an antagonist - cell viability counter screen (AID 1259379); note: nearly all actives have a fitted effect of over 25% in size; note: potency is the fitted concentration of half-maximal effect;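 for activity change, negative = cytotoxicity: MDA-kb2 human breast cancer cells carrying an MMTV luciferase reporter; series mostly up to about 92 µM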
In short: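 Fluorescence from CellTiter-Fluor, added after 15 hr and read 1 hr later, gave cell viability. Cells were MDA-kb2 exposed to compounds (15 concentrations) in the presence of 3.0uM nilutamide at 37C, 0% CO2.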

[3] = qHTS assay to identify small molecule agonists of the estrogen receptor beta (ER-beta) signaling pathway - cell viability counter screen (AID 1259380); note: nearly all actives have a fitted effect of over 30% in size; note: potency is the fitted concentration of half-maximal effect
In short: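 Same-well viability counter screen. Cells: ER-beta-UAS-bla HEK293T, plated 6 hr before compound, in 2% charcoal-stripped FBS. Compound exposure 16 hr, 37C; viability by CellTiter-Glo luminescence after 30 min at room temperature.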

[4] = qHTS assay to identify small molecule antagonists of the estrogen receptor beta (ER-beta) signaling pathway - cell viability counter screen (AID 1259382); note: nearly all actives have a fitted effect of over 55% in size; note: potency is the fitted concentration of half-maximal effect;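 for activity change, negative = cytotoxicity: HEK293T cells carrying ER-beta-UAS-bla reporter stimulated with estradiol; series mostly up to about 92 µM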
In short: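 Following a 6 hr plating period, HEK293T cells carrying a UAS-driven beta-lactamase reporter under ER-beta control received compounds and 1nM E2 (final). After 16 hr at 37C and 2 hr substrate loading, CellTiter-Glo luminescence indicated viability.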

[5] = target: Estrogen receptor (Homo sapiens) (UniProt P03372); test: qHTS assay to identify small molecule agonists of the estrogen receptor alpha (ER-alpha) signaling pathway in the presence of an antagonist (AID 1259383; calls by dose curve; note: top concentration of the series differs between compounds; nearly all actives have a fitted effect of over 15% in size)
In short: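 Cells are hormone-deprived for 5 days (charcoal-stripped FBS, no phenol red), plated for 24hr, spiked with 10.0nM ICI-182,780, then dosed at 15 concentrations. After 22hr at 37C, ONE-Glo luminescence reports ERE-luciferase activity.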

[6] = qHTS assay to identify small molecule agonists or antagonists of the thyroid stimulating hormone receptor (TSHR) signaling pathway - wild type cell line counter screen (AID 1259384; calls by dose curve)
In short: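 Counter screen in untransfected Hek293: compounds (15-point titration, triplicate) plus phosphodiesterase inhibitor Ro20-1724 added after 18 h plating; 30 min RT. Intracellular cAMP via competitive d2/cryptate immunoassay, 1 h incubation.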

[7] = target: Thyrotropin receptor (Homo sapiens) (UniProt P16473); test: qHTS assay to identify small molecule antagonists of the thyroid stimulating hormone receptor (TSHR) signaling pathway (AID 1259385; calls by dose curve; note: nearly all actives have a fitted effect of over 20% in size)
In short: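 Antagonist mode: compound-treated TSHR-expressing HEK293 cells were stimulated with 1.5 ng/mL TSH (final) in presence of Ro20-1724 for 30 min at RT. HTRF cAMP detection after 1 h; each compound tested at 15 concentrations, triplicate.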

[8] = qHTS assay to identify small molecule agonists of the estrogen receptor alpha (ER-alpha) signaling pathway in the presence of an antagonist - cell viability counter screen (AID 1259386);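 note: cells exposed to compounds for 22 h at 37 °C before the viability read; nearly all actives have a fitted effect of over 30% in size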; note: potency is the fitted concentration of half-maximal effect; for activity change, negative = cytotoxicity: series mostly up to about 92 µM
In short: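 Cells are starved of estrogens for 5 days in charcoal-stripped serum, seeded for 24hr and co-treated with ICI-182,780 (10.0nM final) and test compounds. After 22hr at 37C, viability is read as CellTiter-Fluor fluorescence.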

[9] = target: Progesterone receptor (Homo sapiens) (UniProt P06401); test: qHTS assay to identify small molecule agonists of the progesterone receptor (PR) signaling pathway (AID 1346784; calls by dose curve; note: nearly all actives have a fitted effect of over 30% in size)
In short: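 Reporter assay, GripTite PR-UAS-bla HEK 293T cells: 16 hr exposure to DMSO-dissolved compounds at 37C, 5% CO2, in steroid-depleted (2% charcoal-stripped FBS) medium; beta-lactamase measured by FRET fluorescence.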

[10] = target: Progesterone receptor (Homo sapiens) (UniProt P06401); test: qHTS assay to identify small molecule antagonists of the progesterone receptor (PR) signaling pathway (AID 1346795; active = well fitted inhibition curve with a large enough effect in the signal ratio in the repeat runs, not every such curve was filed as active; the % refers to the signal ratio; note: potency is the fitted concentration of half-maximal effect)
In short: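 Stimulus R5020 at 1 nM final; cells HEK293T PR-UAS-bla; medium with 2% charcoal-stripped FBS; compound exposure 16 hr at 37C, 5% CO2; detection by FRET beta-lactamase substrate, 2 hr, room temperature.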

[11] = qHTS assay to identify small molecule antagonists of the progesterone receptor (PR) signaling pathway - cell viability counter screen (AID 1346798); note: nearly all actives have a fitted effect of over 50% in size; note: potency is the fitted concentration of half-maximal effect; for activity change, negative = cytotoxicity: series mostly up to about 92 µM
In short: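 In the same plates used for the beta-lactamase readout, cell viability of compound- and R5020-treated PR-UAS-bla HEK293T cells (16 hr, 37C) was assessed by CellTiter-Glo luminescence.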

[12] = qHTS assay to identify small molecule agonists of the progesterone receptor (PR) signaling pathway - cell viability counter screen (AID 1346799; calls by dose curve; note: nearly all actives have a fitted effect of over 45% in size; note: potency is the fitted concentration of half-maximal effect)
In short: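 Multiplexed viability read: CellTiter-Glo luminescence, 30 min RT, following LiveBLAzer FRET measurement on PR-UAS-bla HEK293T cells exposed to compounds 16 hr.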

[13] = qHTS assay to identify small molecule antagonists of the TGF-beta/Smad signaling pathway - cell viability counter screen (AID 1346824); note: nearly all actives have a fitted effect of over 50% in size; note: potency is the fitted concentration of half-maximal effect
In short: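 Cytotoxicity counter-screen run in the same wells as the beta-lactamase Smad reporter read: CellTiter-Glo luminescence after 30 min at room temperature. HEK 293T SBE-bla cells had 5 hr compound exposure at 37 C with TGF-beta1 (0.25 ng/mL stock).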

[14] = qHTS assay to identify small molecule agonists of the TGF-beta/Smad signaling pathway - cell viability counter screen (AID 1346829); note: nearly all actives have a fitted effect of over 45% in size; note: potency is the fitted concentration of half-maximal effect; for activity change, negative = cytotoxicity: top concentration of the series differs between compounds
In short: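 After overnight seating at 37 C and 5% CO2, reporter cells got compounds for 5 hr and FRET substrate for 2 hr; cell viability then came from CellTiter-Glo luminescence.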

[15] = qHTS assay to identify small molecule agonists of the TGF-beta/Smad signaling pathway (AID 1346859; active = well fitted activation curve with a large enough effect in the signal ratio in the repeat runs, not every such curve was filed as active; the % refers to the signal ratio; note: series mostly up to about 77 µM)
In short: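 Screening used HEK 293T SBE-bla cells at 4,000/well. Test agents: 5 hr, 37 C. Detection: FRET substrate, 2 hr RT, then excitation 405 nm with emissions at 460 and 530 nm.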

[16] = target: Thyrotropin-releasing hormone receptor (Homo sapiens) (UniProt P34981); test: qHTS assay to identify small molecule antagonists of the thyrotropin-releasing hormone receptor (TRHR) signaling pathway (AID 1346877; active = well fitted inhibition curve with a large enough effect in the repeat runs, not every such curve was filed as active; note: series mostly up to about 51 µM)
In short: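 Cells (TRHR-HEK293) are plated and kept 18 h at 37 °C/5% CO2. A calcium-sensitive dye is added for 2 h, compound follows for 5 min at room temperature, and TRH is then given at 1 nM final.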

[17] = target: Thyrotropin-releasing hormone receptor (Homo sapiens) (UniProt P34981); test: qHTS assay to identify small molecule agonists of the thyrotropin-releasing hormone receptor (TRHR) signaling pathway (AID 1346891; calls by dose curve; note: series mostly up to about 58 µM)
In short: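 Readout was intracellular calcium fluorescence in TRHR-Hek293 cells. Cells were incubated 18 h, dye-loaded 2 h at 37 °C, and treated with compound in agonist mode.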

[18] = Caspase-3/7 induction in HepG2 cells by small molecules, qHTS assay (AID 1346978); note: nearly all actives have a fitted effect of over 15% in size; note: potency is the fitted concentration of half-maximal effect
In short: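 Caspase-3/7 induction was measured by Caspase-Glo 3/7 luminescence (30 min, room temperature) after a 17 hr compound exposure of wild-type HepG2 cells seeded at 2,000 per well and pre-incubated 5 hr.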

[19] = target: Androgen receptor (Homo sapiens) (UniProt P10275); test: qHTS assay to identify small molecule agonists of the androgen receptor (AR) signaling pathway in the presence of an antagonist (AID 1259381; calls by dose curve; note: nearly all actives have a fitted effect of over 15% in size)
In short: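 Cells are MDA-kb2 (human breast carcinoma, MMTV-luc, AR/GR responsive). Nilutamide is present at 3.0uM final throughout; compounds are added at 15 concentrations and incubated 16hr at 37C before ONE-Glo luminescence detection.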

[20] = Human pregnane X receptor (PXR) small molecule agonists, qHTS cell viability counter screen (AID 1346977); note: nearly all actives have a fitted effect of over 50% in size; note: potency is the fitted concentration of half-maximal effect
In short: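 In each well, the PXR reporter HepG2 line was checked for viability: CellTiter-Fluor reagent added 23hr post-dosing, fluorescence read after 1hr incubation at 37C.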
% is set by controls: 0 for no effect and ±100 for the full control effect.

Sequence of Progesterone receptor (Homo sapiens) (P06401 whole entry, looked up): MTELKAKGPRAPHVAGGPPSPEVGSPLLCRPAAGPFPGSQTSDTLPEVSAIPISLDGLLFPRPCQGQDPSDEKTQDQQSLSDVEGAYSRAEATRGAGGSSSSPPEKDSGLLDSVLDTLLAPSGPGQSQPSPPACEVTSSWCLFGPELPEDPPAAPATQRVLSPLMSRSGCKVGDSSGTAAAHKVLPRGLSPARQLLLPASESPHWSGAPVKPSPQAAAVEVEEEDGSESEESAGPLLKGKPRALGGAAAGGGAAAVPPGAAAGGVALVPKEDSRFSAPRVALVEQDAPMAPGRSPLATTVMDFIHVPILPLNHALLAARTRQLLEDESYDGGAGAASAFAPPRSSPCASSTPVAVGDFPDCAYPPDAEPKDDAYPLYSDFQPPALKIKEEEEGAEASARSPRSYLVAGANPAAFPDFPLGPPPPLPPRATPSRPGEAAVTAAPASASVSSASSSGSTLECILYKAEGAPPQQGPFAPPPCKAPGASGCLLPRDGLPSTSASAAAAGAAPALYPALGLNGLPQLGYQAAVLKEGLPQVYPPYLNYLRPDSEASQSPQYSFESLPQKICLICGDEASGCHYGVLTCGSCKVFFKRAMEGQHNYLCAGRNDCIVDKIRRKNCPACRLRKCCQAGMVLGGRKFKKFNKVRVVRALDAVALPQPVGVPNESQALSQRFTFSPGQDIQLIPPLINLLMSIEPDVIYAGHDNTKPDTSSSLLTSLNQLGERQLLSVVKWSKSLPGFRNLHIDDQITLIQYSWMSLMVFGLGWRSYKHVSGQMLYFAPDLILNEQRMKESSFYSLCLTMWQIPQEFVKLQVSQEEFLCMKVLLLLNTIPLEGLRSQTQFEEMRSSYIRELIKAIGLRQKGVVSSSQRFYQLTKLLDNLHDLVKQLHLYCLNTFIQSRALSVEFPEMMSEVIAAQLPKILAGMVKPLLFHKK
Sequence of Androgen receptor (Homo sapiens) (P10275 whole entry, looked up): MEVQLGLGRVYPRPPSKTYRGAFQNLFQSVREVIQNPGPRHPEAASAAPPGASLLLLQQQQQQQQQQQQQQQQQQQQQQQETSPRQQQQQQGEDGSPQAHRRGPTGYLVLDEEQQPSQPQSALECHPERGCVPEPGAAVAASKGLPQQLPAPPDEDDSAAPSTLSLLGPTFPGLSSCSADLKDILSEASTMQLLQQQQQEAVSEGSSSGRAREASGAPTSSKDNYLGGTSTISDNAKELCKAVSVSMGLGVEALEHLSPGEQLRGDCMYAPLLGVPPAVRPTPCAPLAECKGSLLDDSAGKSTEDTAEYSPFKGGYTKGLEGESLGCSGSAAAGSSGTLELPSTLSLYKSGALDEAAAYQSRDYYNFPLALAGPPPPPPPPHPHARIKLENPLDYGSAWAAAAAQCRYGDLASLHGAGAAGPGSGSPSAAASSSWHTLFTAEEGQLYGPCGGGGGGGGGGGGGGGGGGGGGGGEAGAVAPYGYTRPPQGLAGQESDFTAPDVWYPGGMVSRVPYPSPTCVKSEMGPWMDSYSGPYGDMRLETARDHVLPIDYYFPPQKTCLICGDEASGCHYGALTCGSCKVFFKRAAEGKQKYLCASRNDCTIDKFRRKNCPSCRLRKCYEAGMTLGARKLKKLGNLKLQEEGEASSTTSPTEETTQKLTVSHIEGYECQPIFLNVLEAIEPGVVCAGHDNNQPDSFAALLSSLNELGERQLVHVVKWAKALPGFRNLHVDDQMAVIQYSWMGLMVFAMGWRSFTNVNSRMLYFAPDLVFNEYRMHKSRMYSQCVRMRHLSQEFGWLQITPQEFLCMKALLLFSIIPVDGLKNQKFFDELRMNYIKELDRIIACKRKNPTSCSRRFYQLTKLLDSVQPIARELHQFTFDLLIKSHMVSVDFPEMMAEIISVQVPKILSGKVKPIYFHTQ
Sequence of Thyrotropin-releasing hormone receptor (Homo sapiens) (P34981 whole entry, looked up): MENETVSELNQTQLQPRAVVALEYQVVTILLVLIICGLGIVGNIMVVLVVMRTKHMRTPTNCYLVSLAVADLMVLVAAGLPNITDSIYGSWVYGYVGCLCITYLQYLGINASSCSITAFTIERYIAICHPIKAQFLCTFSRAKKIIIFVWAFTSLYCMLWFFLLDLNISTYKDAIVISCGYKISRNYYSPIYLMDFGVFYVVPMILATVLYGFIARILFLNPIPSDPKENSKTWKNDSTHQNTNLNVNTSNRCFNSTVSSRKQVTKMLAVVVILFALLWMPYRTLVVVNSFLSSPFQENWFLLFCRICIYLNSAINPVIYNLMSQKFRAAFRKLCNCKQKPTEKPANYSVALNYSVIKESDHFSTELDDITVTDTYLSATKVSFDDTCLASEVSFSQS
Sequence of Thyrotropin receptor (Homo sapiens) (P16473 whole entry, looked up): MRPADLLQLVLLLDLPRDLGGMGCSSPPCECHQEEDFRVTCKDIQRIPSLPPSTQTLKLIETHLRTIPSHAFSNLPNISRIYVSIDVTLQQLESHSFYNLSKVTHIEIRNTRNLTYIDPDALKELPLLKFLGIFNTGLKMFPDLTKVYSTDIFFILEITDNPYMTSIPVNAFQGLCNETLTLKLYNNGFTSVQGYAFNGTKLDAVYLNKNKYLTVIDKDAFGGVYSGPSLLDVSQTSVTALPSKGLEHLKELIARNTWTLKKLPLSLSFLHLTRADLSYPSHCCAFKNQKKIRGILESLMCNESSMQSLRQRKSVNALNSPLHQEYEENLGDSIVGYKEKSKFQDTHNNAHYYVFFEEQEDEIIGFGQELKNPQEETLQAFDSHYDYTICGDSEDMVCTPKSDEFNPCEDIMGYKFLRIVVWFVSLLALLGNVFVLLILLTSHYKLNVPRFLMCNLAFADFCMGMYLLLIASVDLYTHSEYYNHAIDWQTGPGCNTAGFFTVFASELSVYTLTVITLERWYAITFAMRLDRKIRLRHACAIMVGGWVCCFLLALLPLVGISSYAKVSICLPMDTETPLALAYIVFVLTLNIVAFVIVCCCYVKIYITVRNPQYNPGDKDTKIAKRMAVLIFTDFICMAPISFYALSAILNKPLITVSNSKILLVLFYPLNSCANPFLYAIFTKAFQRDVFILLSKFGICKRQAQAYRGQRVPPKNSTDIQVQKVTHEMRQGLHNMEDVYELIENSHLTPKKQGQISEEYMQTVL
Sequence of Estrogen receptor beta (Homo sapiens) (Q92731 whole entry, looked up): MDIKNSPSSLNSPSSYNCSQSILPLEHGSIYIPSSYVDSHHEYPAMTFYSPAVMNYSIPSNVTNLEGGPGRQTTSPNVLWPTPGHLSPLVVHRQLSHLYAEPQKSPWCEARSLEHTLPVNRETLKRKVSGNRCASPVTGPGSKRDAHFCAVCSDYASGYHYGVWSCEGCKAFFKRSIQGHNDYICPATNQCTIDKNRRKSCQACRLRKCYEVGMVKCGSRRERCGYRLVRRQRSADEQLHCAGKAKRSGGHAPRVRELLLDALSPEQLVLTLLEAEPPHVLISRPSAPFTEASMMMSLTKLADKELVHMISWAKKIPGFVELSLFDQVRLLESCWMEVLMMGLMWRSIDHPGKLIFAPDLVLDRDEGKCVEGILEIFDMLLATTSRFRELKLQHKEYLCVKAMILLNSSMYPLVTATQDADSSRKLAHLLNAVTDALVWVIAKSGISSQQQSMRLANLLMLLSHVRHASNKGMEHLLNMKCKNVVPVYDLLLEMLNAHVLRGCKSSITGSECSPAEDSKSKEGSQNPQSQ
Sequence of Estrogen receptor (Homo sapiens) (P03372 whole entry, looked up): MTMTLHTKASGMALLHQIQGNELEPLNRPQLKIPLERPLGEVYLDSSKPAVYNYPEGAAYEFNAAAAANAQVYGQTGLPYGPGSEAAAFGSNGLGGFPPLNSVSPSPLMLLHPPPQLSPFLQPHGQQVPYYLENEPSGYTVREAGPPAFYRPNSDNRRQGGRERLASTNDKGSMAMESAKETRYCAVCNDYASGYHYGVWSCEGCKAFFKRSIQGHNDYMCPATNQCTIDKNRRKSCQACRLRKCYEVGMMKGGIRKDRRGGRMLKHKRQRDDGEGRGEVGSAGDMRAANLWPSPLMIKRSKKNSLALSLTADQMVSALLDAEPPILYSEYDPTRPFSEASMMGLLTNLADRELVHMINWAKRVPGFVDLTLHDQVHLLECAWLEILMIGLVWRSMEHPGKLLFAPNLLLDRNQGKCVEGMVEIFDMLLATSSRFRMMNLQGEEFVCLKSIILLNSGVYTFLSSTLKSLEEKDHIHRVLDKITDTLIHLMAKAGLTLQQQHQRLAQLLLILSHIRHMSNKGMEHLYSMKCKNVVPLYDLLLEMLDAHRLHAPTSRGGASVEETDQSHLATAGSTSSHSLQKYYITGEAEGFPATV

CCOC(/C=C(\C)CCC=C(C)C)OCC
inactive: Potency [1] | Potency [2] | Potency [3] | Potency [4] | Potency [5] | outcome [6] | Potency [7] | Potency [8] | outcome [9] | Potency [10] | Potency [11] | Potency [12] | Potency [13] | Potency [14] | Potency [15] | Potency [16] | Potency [17] | Potency [18]

CC1CNCC(C)O1 (centres undefined)
inactive: Potency [1] | Potency [2] | Potency [3] | Potency [19] | Potency [4] | Potency [5] | outcome [6] | Potency [7] | Potency [8] | outcome [9] | Potency [10] | Potency [11] | Potency [12] | Potency [13] | Potency [14] | Potency [15] | Potency [20] | Potency [18]

N[C@@H](CSSC[C@H](N)C(=O)O)C(=O)O
inactive: activity, negative = inhibition [1] 28.3% [at 0.349 µM] | activity change, negative = cytotoxicity [2] 0.823% [at 0.35 µM] | activity change, negative = cytotoxicity [3] 3.32% [at 0.349 µM] | activation [19] -0.591% [at 0.349 µM] | activity change, negative = cytotoxicity [4] -5.72% [at 0.349 µM] | cAMP activity change [6] -6.57% [at 0.349 µM] | activity change, negative = inhibition [7] 0.59% [at 0.349 µM] | activation [9] -4.21% [at 0.349 µM] | viability change, negative = cytotoxic [13] -1.61% [at 0.29 µM] | activity change, negative = cytotoxicity [14] 1.93% [at 0.29 µM] | activation [15] 1.61% [at 0.29 µM] | activity change, negative = cytotoxicity [20] -23% [at 0.349 µM] | caspase activation [18] 0.0664% [at 0.349 µM]

NC(=O)C(=O)N/N=C/c1ccc([N+](=O)[O-])o1
inactive: Potency [1] | Potency [2] | Potency [3] | Potency [19] | Potency [4] | outcome [6] | Potency [7] | Potency [8] | outcome [9] | Potency [10] | Potency [11] | Potency [12] | Potency [13] | Potency [14] | Potency [15] | Potency [16] | Potency [17] | Potency [20] | Potency [18]

CCN=c1cc2oc3cc(NCC)c(C)cc3c(-c3ccccc3C(=O)OCC)c-2cc1C
active: Potency [1] 0.272 µM | Potency [2] 272 nM and 306 nM | Potency [3] 54.3 µM and 24.3 µM | Potency [4] 54.3 µM and 34.4 µM | Potency [8] 9.65 µM and 9.69 µM | Potency [10] 48.4 µM and 54.5 µM | Potency [11] 61.1 µM | Potency [12] 48.4 µM | Potency [13] 48.8 µM and 49 µM | Potency [14] 48.8 µM and 49 µM | Potency [20] 2.51 µM and 1.54 µM | Potency [18] 27.3 µM
inactive: Potency [19] | outcome [9]

Cc1cnccn1
inactive: Potency [1] | Potency [2] | Potency [3] | Potency [19] | Potency [4] | Potency [5] | Potency [8] | outcome [9] | Potency [10] | Potency [11] | Potency [12] | Potency [13] | Potency [14] | Potency [15] | Potency [16] | Potency [17] | Potency [20] | Potency [18]

CC1=CP(=O)(c2ccccc2)CC1 (centres undefined)
inactive: Potency [1] | Potency [2] | Potency [3] | Potency [4] | Potency [5] | outcome [6] | Potency [7] | Potency [8] | outcome [9] | Potency [10] | Potency [11] | Potency [12] | Potency [13] | Potency [14] | Potency [15] | Potency [16] | Potency [17] | Potency [20] | Potency [18]

Source: PubChem BioAssay (Tox21)
